What all share (assay): NCI-60 one-dose screen, 48 h (100 = growth as untreated, 0 = no growth, -100 = all killed)
One test has as its system OVCAR-8 ovarian. The settings on record: 10 µM unless noted.
The next test concerns OVCAR-5 ovarian. Conditions: 10 µM unless noted.
The subject of another test is OVCAR-4 ovarian. The settings on record: 10 µM unless noted.
For the next test, the system named is SK-OV-3 ovarian. The settings on record: 10 µM unless noted.
The test system of the next test is IGROV1 ovarian. Conditions: 10 µM unless noted.
The subject of another test is OVCAR-3 ovarian. The settings on record: 10 µM unless noted.
For the next test, the system named is HS 578T breast. Conditions: 10 µM unless noted.
A further test concerns NCI/ADR-RES ovarian. Conditions: 10 µM unless noted.
Another test has as its system T-47D breast. Conditions: 10 µM unless noted.
In a further test the test system is MDA-MB-435 melanoma. The settings on record: 10 µM unless noted.
The subject of the next test is SW-620 colon. The settings on record: 10 µM unless noted.
The test system of another test is MCF7 breast. The settings on record: 10 µM.
The next test deals with HCT-116 colon. The settings on record: 10 µM unless noted.
The subject of a further test is HCC-2998 colon. The settings on record: 10 µM unless noted.
The next test has as its system KM12 colon. Conditions: 10 µM unless noted.
The next test relates to BT-549 breast. The settings on record: 10 µM unless noted.
The next test deals with RPMI-8226 leukemia. Conditions: 10 µM unless noted.

The panel holds about 83,000 compounds, 20% with a hit somewhere; the sample as a whole holds those more often.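 The test compound was applied at a single concentration to cells in 96-well plates for 48 hours, and percent growth was recorded.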 Unmarked numbers belong to inactive results. Calls of active or inactive are those of the source. The calls were made as follows: active = growth percent below 10; inactive = the rest.

`CC1=C(C(=O)OCC2CCN(C(=O)OC(C)(C)C)CC2)[C@H](c2cccc(Br)c2)C2=C(CC(C)(C)CC2=O)N1`: the growth in the test on OVCAR-8 ovarian was 21.7%; with OVCAR-5 ovarian it was 64.8%; with OVCAR-4 ovarian it was 40%; in the test with SK-OV-3 ovarian it was 56%; with IGROV1 ovarian, 35.9%; in the test with OVCAR-3 ovarian, 30.9%. The growth is 53.5% in the test on HS 578T breast; 25.3% with NCI/ADR-RES ovarian; 22% in the test on T-47D breast; 24.9% in the test with MDA-MB-435 melanoma; 28.2% in the test with SW-620 colon; 13.8% in the test with MCF7 breast. Further, the values for the growth in the test on HCT-116 colon, in the test on HCC-2998 colon and in the test on KM12 colon were 17.7%, 49.2% and 25%, respectively.
Turning to `COc1c(B(O)O)cccc1-c1nc2ccc3n[nH]c(F)c3c2c2c1CCCC2`, the growth with OVCAR-8 ovarian is 72%; with OVCAR-5 ovarian, 105%; in the test on OVCAR-4 ovarian it was 96%; with SK-OV-3 ovarian, 79%; with IGROV1 ovarian, 80%; in the test with OVCAR-3 ovarian it was 91%. Further, the growth with HS 578T breast was 43.9%; with NCI/ADR-RES ovarian, 79.6%; in the test on T-47D breast it was 106%; with BT-549 breast, 5.08% (active); with MDA-MB-435 melanoma, 88.3%; in the test with SW-620 colon it was 59.7%. Also, the growth in the test with MCF7 breast was 61.5%; in the test on HCT-116 colon, 43.9%; with HCC-2998 colon, 116%; in the test on KM12 colon, 40.7%.
Turning to `NC1C(N)C(N)C1N` (stereo not drawn), the growth in the test with OVCAR-8 ovarian was 100%; with OVCAR-5 ovarian, 95.7%; in the test on OVCAR-4 ovarian, 105%; in the test on SK-OV-3 ovarian, 92.5%; in the test on IGROV1 ovarian, 99.6%; with OVCAR-3 ovarian, 111%. In addition, the growth with HS 578T breast was 112%; in the test on NCI/ADR-RES ovarian, 99.6%; with T-47D breast it was 102%; in the test on BT-549 breast, 107%; in the test with MDA-MB-435 melanoma, 122%; in the test with SW-620 colon, 106%. In addition, the growth with HCT-116 colon is 103%; in the test on HCC-2998 colon, 99.9%; with KM12 colon, 119%.
Consider `CC(C)[C@H](NC(=O)Cn1cc(C(=O)O)nn1)C(=O)O`, for which the growth is 105% in the test with RPMI-8226 leukemia; 104% in the test on OVCAR-4 ovarian; 111% in the test with IGROV1 ovarian; 108% in the test with OVCAR-3 ovarian; 112% in the test on HS 578T breast; 106% in the test on NCI/ADR-RES ovarian. The growth with T-47D breast is 106%; in the test on BT-549 breast, 104%; in the test with MDA-MB-435 melanoma, 98.8%; with SW-620 colon, 108%; with MCF7 breast, 97.1%; with HCT-116 colon, 102%. Besides, the results for the growth in the test on HCC-2998 colon and in the test with KM12 colon were 107% and 103%, respectively.
`CN=c1ccc2nc3ccc(N)cc3sc-2c1`: the growth is 2.77% (active) in the test on OVCAR-8 ovarian; 24.6% in the test on OVCAR-5 ovarian; -11.2% (active) with OVCAR-4 ovarian; 30.1% with SK-OV-3 ovarian; 22.3% in the test on IGROV1 ovarian; 10.8% with OVCAR-3 ovarian. Also, the growth was 59% with HS 578T breast; 5.34% (active) in the test on NCI/ADR-RES ovarian; 20.1% with T-47D breast; 52.4% in the test with BT-549 breast; -62.6% (active) with MDA-MB-435 melanoma; 10.8% in the test on SW-620 colon. Besides, the growth in the test on MCF7 breast is -12.7% (active); with HCT-116 colon, 6.01% (active); in the test on HCC-2998 colon it was 49.8%; with KM12 colon, 27.9%.
For the molecule `CC1=C(CC(=O)c2cccc([N+](=O)[O-])c2)C(=O)c2ccccc2C1=O`, the growth in the test with OVCAR-8 ovarian was 9.43% (active); in the test with OVCAR-5 ovarian, 37.5%; in the test on OVCAR-4 ovarian, -89.2% (active); with SK-OV-3 ovarian, 30.5%; in the test with IGROV1 ovarian, -61.1% (active); in the test on OVCAR-3 ovarian, -94% (active). Moreover, the growth in the test on HS 578T breast was -20.6% (active); in the test with NCI/ADR-RES ovarian, 30.9%; in the test with T-47D breast, -10.2% (active); with BT-549 breast, 2.6% (active); in the test with MDA-MB-435 melanoma, -56.1% (active); in the test with SW-620 colon, -41.2% (active). The growth was 7.59% (active) with MCF7 breast, 9.03% (active) in the test with HCT-116 colon, 96.9% in the test with HCC-2998 colon and 7.77% (active) in the test on KM12 colon.
Regarding `O=C(NC1CCN(Cc2ccccc2)CC1)c1cc2nc(-c3ccc(Cl)s3)cc(C(F)(F)F)n2n1`, the growth in the test on RPMI-8226 leukemia was -18.4% (active); with OVCAR-5 ovarian it was 93.2%; in the test on SK-OV-3 ovarian, 92.6%; in the test with IGROV1 ovarian it was 118%; with OVCAR-3 ovarian, 89.9%; in the test with HS 578T breast, 87.3%. Also, the growth in the test on NCI/ADR-RES ovarian was 94.4%; in the test on T-47D breast it was 97.1%; in the test with BT-549 breast it was 66%; in the test on MDA-MB-435 melanoma, -82% (active); in the test on SW-620 colon, -6.12% (active); in the test with MCF7 breast, -68.2% (active). Also, the growth with HCT-116 colon was 28%; in the test with HCC-2998 colon, 84.2%; with KM12 colon, 37.1%.
Regarding `COc1cc(/C=C2\CCC/C(=C\c3cc(CN4CCCCC4)c(O)c(OC)c3)C2=O)cc(CN2CCCCC2)c1O`, the growth is 55.5% in the test on RPMI-8226 leukemia; 114% with OVCAR-5 ovarian; 60.9% in the test on OVCAR-4 ovarian; 88.2% in the test on IGROV1 ovarian; 65.2% in the test on OVCAR-3 ovarian; 81.4% in the test with HS 578T breast. In addition, the growth in the test with T-47D breast was 104%; in the test with BT-549 breast, 103%; in the test on MDA-MB-435 melanoma, 76.8%; in the test with SW-620 colon, 71.4%; with MCF7 breast, 52.5%; in the test on HCT-116 colon it was 60.1%. For the same molecule, the growth with HCC-2998 colon was 103%; in the test on KM12 colon, 73.7%.
Turning to `COc1ccc2sc(N(Cc3cccnc3)C(=O)c3ccc(C#N)cc3)nc2c1`, the growth in the test on OVCAR-8 ovarian was 80.7%; in the test with OVCAR-5 ovarian, 96.7%; in the test with OVCAR-4 ovarian, 105%; with SK-OV-3 ovarian it was 106%; in the test on IGROV1 ovarian, 98.1%; in the test with OVCAR-3 ovarian it was 92.2%. For the same molecule, the growth in the test with HS 578T breast is 85.1%; with NCI/ADR-RES ovarian, 85.4%; in the test with T-47D breast, 78.3%; in the test on BT-549 breast, 92.1%; in the test on MDA-MB-435 melanoma, 66.5%; in the test on SW-620 colon, 90.6%. Also, the growth was 87% in the test on MCF7 breast, 58.2% with HCT-116 colon, 82.6% in the test with HCC-2998 colon and 75.8% in the test with KM12 colon.
As for `O=C(NC1C(O)OC(CO)C(O)C1O)NS(=O)(=O)c1ccc(Cl)cc1` (stereo not drawn), the growth with OVCAR-8 ovarian was 102%; with OVCAR-5 ovarian it was 99.7%; in the test on OVCAR-4 ovarian, 105%; in the test with SK-OV-3 ovarian it was 105%; in the test with IGROV1 ovarian, 107%; with OVCAR-3 ovarian, 112%. Moreover, the growth in the test on HS 578T breast is 98.7%; with NCI/ADR-RES ovarian it was 105%; in the test on T-47D breast it was 91.3%; in the test with BT-549 breast, 108%; in the test on MDA-MB-435 melanoma, 100%; in the test on SW-620 colon, 100%. Moreover, the growth is 98.2% in the test with MCF7 breast, 96.9% in the test with HCT-116 colon, 115% in the test on HCC-2998 colon and 104% in the test with KM12 colon.

Values taken from PubChem BioAssay (NCI).
